In PubChem BioAssay:
For part of these data: Results with a measured potency or affinity are listed apart. Activity calls are given as the source filed them.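 How the source made its calls, unless noted: active means fluorescence ratio normalized to control raised more than 50% in primary screen plus both repeat runs; inactive means the rest.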

Tests used:
[1] = tested on: TRPC4 beta (transient receptor potential cation channel C4), mouse; assay: activators of mouse TRPC4 channel, confirmation, cell-based, Fluo4 calcium, HEK293 TRPC4beta/mu-opioid, duplicates, 10 µM (AID 2426); details: Fluo4 calcium fluorescence, at 10 µM; hits give high values;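 further: percent rise of integrated ratio over buffer wells lacking compound which define 0%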
[2] = tested on: transient receptor potential cation channel C4 beta (TRPC4), mouse; assay: activators of mouse TRPC4 channel, confirmation, cell-based, second round, Fluo4, HEK293 TRPC4beta/mu-opioid, 1 µM (AID 2461;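 active means primary screen active and over 50% activation in each of two duplicate runs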;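 on activation: 0% = wells without test compound as baseline of integrated fluorescence ratio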); details: Fluo4 calcium fluorescence, at 1 µM; hits give high values
[3] = tested on: TRPC4 (transient receptor potential cation channel C4 beta), mouse; assay: positive allosteric modulators of mouse TRPC4, confirmation, cell-based, second round, Fluo-4, HEK293 TRPC4beta/mu-opioid, 1 µM (AID 2554;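 active means primary screen hit whose fluorescence ratio, in both repeats, exceeds the weak agonist control mean by 3 SD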); details: DAMGO EC20, Fluo-4 calcium flux, at 1 µM; hits give high values
[4] = tested on: TRPC4 beta (transient receptor potential cation channel C4), mouse; assay: positive allosteric modulators of mouse TRPC4, confirmation, cell-based, Fluo-4, HEK293 TRPC4beta/mu-opioid (AID 2555;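 active means primary screen hit whose calcium fluorescence ratio, in both repeats, exceeds the weak agonist control mean by 3 SD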); details: DAMGO EC20, Fluo-4 calcium flux, at 10 µM; hits give high values
[5] = biological target: Short transient receptor potential channel 4 (Mus musculus) (UniProt Q9QUQ5); assay: inhibitors of mouse TRPC4 channel, confirmation, cell-based, Fluo4, HEK293 TRPC4beta/mu-opioid (AID 2636;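 active means calcium signal cut by more than 3 SD below the full-agonist control yet still positive, in both repeats and the earlier primary screen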); details: DAMGO, Fluo4 calcium flux, at 10 µM; hits give high values
[6] = biological target: Short transient receptor potential channel 4 (Mus musculus) (UniProt Q9QUQ5); assay: inhibitors of mouse TRPC4 channel, confirmation, cell-based, second round, Fluo4, HEK293 TRPC4beta/mu-opioid, 1 µM (AID 2637;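 active means calcium signal ratio cut to more than 3 SD under the fully stimulated control mean yet still positive, in both repeats and the primary screen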); details: Fluo4 calcium flux, DAMGO, at 1 µM; hits give high values
[7] = biological target: Short transient receptor potential channel 4 (Mus musculus) (UniProt Q9QUQ5); assay: TRPC4 positive allosteric modulators, dose response, cell-based, HEK293 TRPC4/mu-opioid, Fluo-4 calcium, EC20 DAMGO (AID 434941;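 active means earlier screen potentiator hit that boosts the TRPC4 ion channel at some dose, with a dose response; inactive means no potentiation, no dose response, or not a prior hit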;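 further: calcium entry triggered by an EC20 dose of DAMGO at the co-expressed mu-opioid receptor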)
[8] = biological target: Short transient receptor potential channel 4 (Mus musculus) (UniProt Q9QUQ5); assay: mouse TRPC4 channel inhibitors, dose response, cell-based, HEK293 TRPC4/mu-opioid, Fluo-4 calcium (AID 434942;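 active means primary screen inhibitor hit that blocks the TRPC4 channel at some tested dose, yielding a dose curve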)
[9] = biological target: Short transient receptor potential channel 6 (Mus musculus) (UniProt Q61143); assay: inhibition of mouse TRPC6 channel, confirmation, selectivity assay for TRPC4 inhibitor project, cell-based, HEK293, membrane potential dye, duplicate (AID 434948;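 active means active in primary screen and both duplicates, each dropping signal beyond three positive-control SD with fluorescence still positive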); details: HEK293 TRPC6, membrane potential dye fluorescence, at 10 µM, stimulated with maximal-effect acetylcholine; hits give high values
[10] = biological target: Short transient receptor potential channel 6 (Mus musculus) (UniProt Q61143); assay: activation of mouse TRPC6 channel, confirmation, selectivity assay for TRPC4 activator project, cell-based, HEK293, membrane potential dye, duplicate (AID 434950;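 active means membrane potential signal rise above negative control mean plus 3 SD in both duplicates, also active in the earlier TRPC4 screen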;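 on activation: 0% = buffer only wells and 100% = acetylcholine maximal-effect wells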); details: HEK293 TRPC6, membrane potential fluorescence, at 10 µM; hits give high values
[11] = biological target: Short transient receptor potential channel 6 (Mus musculus) (UniProt Q61143); assay: TRPC6 potentiation by TRPC4 potentiator hits, confirmation, selectivity assay for TRPC4 potentiator project, HEK293 cells, membrane potential dye, duplicate (AID 434952;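 active means compound raising the membrane signal above positive-control mean plus 3 SD in both repeats, and a primary screen hit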); details: HEK293 TRPC6, membrane potential dye fluorescence, at 10 µM, maximal acetylcholine added after compound; hits give high values
[12] = biological target: Short transient receptor potential channel 4 (Mus musculus) (UniProt Q9QUQ5); assay: calcium flux activators in TRPC4/5HT1a cells, counter-screen for TRPC4 activator project, cell-based, second counter screen, HEK293 TRPC4/5HT1a, Fluo-4 (AID 434977;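 active means calcium signal rise above buffer-control mean plus 5 SD in both duplicates, and also a hit in the primary screen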;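 on activation: plate controls were assay buffer for no effect and maximal serotonin response for full effect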); details: Fluo-4 calcium flux, at 10 µM; hits give high values
[13] = calcium flux inhibitors in TRPC4/5HT1a cells, confirmation, counter-screen for TRPC4 inhibitor project, cell-based, second counter screen, HEK293 TRPC4/5HT1a, Fluo-4 (AID 434978;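 active means primary screen active whose calcium signal fell more than 3 SD beyond the full-serotonin control mean in both duplicate plates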;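 further: serotonin given first at submaximal then at maximal dose after compound preincubation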); details: Fluo-4 calcium flux, at 10 µM, serotonin added to trigger calcium flux; hits give high values
[14] = tested on: TRPC4 (mouse), co-expressed with 5HT1a in HEK293; assay: calcium flux potentiators in TRPC4/5HT1a cells, confirmation, counter-screen for TRPC4 potentiator project, cell-based, second counter screen, HEK293 TRPC4/5HT1a, Fluo-4 (AID 434979;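 active means signal rise over 3 SD above mean of control wells given weak agonist, in both repeats and first screen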); details: Fluo-4 calcium flux, at 10 µM, serotonin added at its EC20 dose; hits give high values
[15] = calcium flux activation in mu-opioid HEK293 cells, confirmation, counter-screen for TRPC4 activator project, cell-based, HEK293 mu-opioid receptor line (AID 449723;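 active means hit in primary screen, with calcium signal over 5 SD above buffer well mean in both duplicates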;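 further: counter screen cells carry the mu-opioid receptor alone and lack TRPC4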); details: Fluo-4 calcium fluorescence, at 10 µM; hits give high values
[16] = calcium flux enhancement in mu-opioid HEK293 cells, confirmation, counter-screen for TRPC4 allosteric potentiator project, cell-based, HEK293 mu-opioid receptor line (AID 449724;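 active means calcium signal rise more than 3 SD above the low-dose agonist control mean, in both duplicate plates and the primary screen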); details: Fluo-4 calcium flux, at 10 µM, compound added before EC20 DAMGO stimulus; hits give high values
[17] = thallium flux activation in parental CHO cells, counter-screen for KCNQ1 potentiator project (AID 493006;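 active means duplicate-averaged activation above buffer control mean plus 5 SD of those controls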;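 on activation: fluorescence ratio of max minus min over baseline after K+ and Tl+ depolarization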); details: parental CHO-K1 cells, FluxOR thallium flux, at 10 µM; hits give high values
[18] = biological target: Potassium voltage-gated channel subfamily KQT member 1 (Homo sapiens) (UniProt P51787); assay: KCNQ1 potassium channel potentiators, confirmation, FluxOR thallium flux, CHO cells, duplicates (AID 493007;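 active means potentiation averaged over duplicate wells exceeding buffer-only control mean by more than 3 SD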;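 on outcome: cells depolarized by a potassium plus thallium sulfate stimulus after compound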;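 on potentiation: 0% = buffer-only wells and 100% = R-L3 activator control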); details: KCNQ1 cell line, FluxOR thallium flux fluorescence, at 10 µM; hits give high values, % of reference activator effect, buffer zero
[19] = biological target: Potassium voltage-gated channel subfamily KQT member 2 (Rattus norvegicus) (UniProt O88943); assay: rat KCNQ2 channel potentiation, selectivity assay for KCNQ1 potentiator project, KCNQ2-CHO-K1 cells (AID 493009;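 active means mean duplicate potentiation above the buffer control mean plus 5 SD of buffer wells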;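 further: assay conditions were tuned for KCNQ1 rather than KCNQ2 modulators; signal is max minus min fluorescence divided by baseline after thallium stimulus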); details: FluxOR thallium flux fluorescence, at 10 µM; hits give high values, scaled: buffer 0, activator control 100
[20] = biological target: Potassium voltage-gated channel subfamily KQT member 1 (Homo sapiens) (UniProt P51787); assay: KCNQ1 channel current potentiators, confirmation, orthogonal assay for KCNQ1 potentiator project, IonWorks patch clamp, KCNQ1-CHO cells (AID 493184;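 active means current rise at least 3 SD above the untreated control mean in each of two repeat wells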); details: automated patch clamp current, at 10 µM; hits give high values

Sequence of Short transient receptor potential channel 4 (Mus musculus) (Q9QUQ5 whole entry, looked up): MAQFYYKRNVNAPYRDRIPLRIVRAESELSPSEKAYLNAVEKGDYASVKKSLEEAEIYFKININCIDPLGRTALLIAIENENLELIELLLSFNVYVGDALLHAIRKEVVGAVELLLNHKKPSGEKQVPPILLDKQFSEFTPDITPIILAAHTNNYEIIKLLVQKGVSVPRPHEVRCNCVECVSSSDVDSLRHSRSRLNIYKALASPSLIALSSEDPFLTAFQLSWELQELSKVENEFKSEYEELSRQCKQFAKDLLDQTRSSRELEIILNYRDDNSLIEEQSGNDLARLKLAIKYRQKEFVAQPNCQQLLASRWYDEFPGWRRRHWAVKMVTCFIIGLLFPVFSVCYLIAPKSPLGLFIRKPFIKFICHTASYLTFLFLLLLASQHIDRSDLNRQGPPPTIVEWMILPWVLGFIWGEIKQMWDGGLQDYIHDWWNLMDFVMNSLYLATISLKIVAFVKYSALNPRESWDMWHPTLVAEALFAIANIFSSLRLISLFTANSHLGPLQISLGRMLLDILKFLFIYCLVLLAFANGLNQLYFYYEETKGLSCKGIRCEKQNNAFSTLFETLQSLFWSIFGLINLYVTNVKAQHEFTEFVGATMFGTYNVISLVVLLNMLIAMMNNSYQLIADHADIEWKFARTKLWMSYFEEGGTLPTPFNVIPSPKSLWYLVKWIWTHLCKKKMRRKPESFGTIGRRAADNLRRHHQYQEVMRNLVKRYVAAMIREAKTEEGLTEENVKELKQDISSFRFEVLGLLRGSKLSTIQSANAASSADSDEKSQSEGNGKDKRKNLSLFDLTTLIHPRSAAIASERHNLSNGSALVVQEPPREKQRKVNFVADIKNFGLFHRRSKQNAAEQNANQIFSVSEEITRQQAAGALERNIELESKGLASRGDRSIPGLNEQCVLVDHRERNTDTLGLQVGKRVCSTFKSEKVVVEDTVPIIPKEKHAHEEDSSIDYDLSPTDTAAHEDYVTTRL
Sequence of Potassium voltage-gated channel subfamily KQT member 2 (Rattus norvegicus) (O88943 whole entry, looked up): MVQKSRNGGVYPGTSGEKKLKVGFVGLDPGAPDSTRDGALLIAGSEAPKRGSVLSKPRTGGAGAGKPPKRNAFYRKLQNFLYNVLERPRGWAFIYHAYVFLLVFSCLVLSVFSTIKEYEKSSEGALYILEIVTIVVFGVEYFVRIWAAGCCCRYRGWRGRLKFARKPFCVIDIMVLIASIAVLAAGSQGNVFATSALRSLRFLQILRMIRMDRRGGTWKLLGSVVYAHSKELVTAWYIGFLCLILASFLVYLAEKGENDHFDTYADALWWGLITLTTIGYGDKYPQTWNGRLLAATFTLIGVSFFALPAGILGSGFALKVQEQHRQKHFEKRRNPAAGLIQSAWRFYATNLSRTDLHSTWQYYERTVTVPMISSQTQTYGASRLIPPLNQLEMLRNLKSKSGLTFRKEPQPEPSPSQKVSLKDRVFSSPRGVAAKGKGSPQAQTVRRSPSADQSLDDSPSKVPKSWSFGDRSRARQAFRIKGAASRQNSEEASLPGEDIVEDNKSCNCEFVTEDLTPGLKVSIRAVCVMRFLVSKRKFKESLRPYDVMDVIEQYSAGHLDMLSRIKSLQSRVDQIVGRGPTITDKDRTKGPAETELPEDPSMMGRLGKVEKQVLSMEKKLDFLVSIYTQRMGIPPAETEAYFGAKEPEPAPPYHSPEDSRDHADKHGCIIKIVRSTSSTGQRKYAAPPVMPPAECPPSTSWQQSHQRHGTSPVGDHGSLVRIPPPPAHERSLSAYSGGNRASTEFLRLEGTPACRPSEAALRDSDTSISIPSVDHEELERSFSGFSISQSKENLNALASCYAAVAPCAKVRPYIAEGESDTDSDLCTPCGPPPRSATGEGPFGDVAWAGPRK
Sequence of Short transient receptor potential channel 6 (Mus musculus) (Q61143 whole entry, looked up): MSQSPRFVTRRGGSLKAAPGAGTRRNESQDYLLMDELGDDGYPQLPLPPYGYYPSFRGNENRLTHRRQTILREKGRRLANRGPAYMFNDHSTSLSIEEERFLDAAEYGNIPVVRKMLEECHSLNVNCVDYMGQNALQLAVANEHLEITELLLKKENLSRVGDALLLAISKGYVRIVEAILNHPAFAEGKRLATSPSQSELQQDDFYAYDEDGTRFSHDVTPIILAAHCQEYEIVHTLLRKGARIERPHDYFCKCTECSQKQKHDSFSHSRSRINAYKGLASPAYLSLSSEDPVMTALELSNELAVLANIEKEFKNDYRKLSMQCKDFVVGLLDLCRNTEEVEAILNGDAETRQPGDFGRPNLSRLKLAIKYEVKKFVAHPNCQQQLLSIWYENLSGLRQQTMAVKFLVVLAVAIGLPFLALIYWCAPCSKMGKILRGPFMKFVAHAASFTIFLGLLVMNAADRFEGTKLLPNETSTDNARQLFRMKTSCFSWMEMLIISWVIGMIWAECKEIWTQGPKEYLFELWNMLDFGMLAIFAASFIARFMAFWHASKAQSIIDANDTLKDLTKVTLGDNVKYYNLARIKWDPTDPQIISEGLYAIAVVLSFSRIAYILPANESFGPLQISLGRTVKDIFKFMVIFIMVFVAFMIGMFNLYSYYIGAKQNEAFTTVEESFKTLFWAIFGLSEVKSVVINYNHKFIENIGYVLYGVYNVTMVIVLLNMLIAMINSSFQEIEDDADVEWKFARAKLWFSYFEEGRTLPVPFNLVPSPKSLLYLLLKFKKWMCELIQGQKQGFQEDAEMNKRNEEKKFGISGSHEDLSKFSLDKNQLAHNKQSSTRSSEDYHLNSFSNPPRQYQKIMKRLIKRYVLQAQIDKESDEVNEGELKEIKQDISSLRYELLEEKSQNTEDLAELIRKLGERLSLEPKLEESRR
Sequence of Potassium voltage-gated channel subfamily KQT member 1 (Homo sapiens) (P51787 whole entry, looked up): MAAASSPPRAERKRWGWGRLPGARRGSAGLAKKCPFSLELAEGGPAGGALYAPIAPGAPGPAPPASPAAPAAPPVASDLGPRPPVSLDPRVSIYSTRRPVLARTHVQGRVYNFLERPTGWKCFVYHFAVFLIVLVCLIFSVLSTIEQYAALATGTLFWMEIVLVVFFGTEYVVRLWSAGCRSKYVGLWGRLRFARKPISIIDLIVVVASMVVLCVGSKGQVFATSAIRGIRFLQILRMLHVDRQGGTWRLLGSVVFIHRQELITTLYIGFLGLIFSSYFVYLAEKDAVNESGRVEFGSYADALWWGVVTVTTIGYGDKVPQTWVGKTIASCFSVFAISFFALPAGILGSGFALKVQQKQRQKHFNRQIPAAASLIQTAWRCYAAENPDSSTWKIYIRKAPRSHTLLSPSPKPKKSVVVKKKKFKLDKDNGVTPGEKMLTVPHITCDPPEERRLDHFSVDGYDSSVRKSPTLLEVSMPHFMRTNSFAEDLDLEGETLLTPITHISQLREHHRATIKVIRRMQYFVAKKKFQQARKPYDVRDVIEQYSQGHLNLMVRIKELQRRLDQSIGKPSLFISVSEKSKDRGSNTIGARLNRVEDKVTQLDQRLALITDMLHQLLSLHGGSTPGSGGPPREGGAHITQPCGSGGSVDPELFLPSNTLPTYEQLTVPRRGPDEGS

Cc1ccc(C(=O)NNC(=S)NC(=O)c2ccccc2)cc1
active: activation [1] 239% | activation [10] 27% | activation [12] 133% | activation [15] 77.1% | activation [17] 188% | potentiation [18] 156% | potentiation [19] 300%
inactive: outcome [2] | outcome [3] | outcome [4] | outcome [5] | outcome [6] | outcome [7] | outcome [8] | outcome [9] | outcome [11] | outcome [13] | outcome [14] | outcome [16] | outcome [20]

COc1ccc(C(CNC(=O)c2cccc(S(=O)(=O)NCc3ccccc3)c2)N(C)C)cc1 (stereo not drawn)
active: activation [1] 129% | activation [2] 61% | activation [10] 38%
inactive: outcome [3] | outcome [4] | outcome [5] | outcome [6] | outcome [7] | outcome [8] | outcome [9] | outcome [11] | outcome [12] | outcome [13] | outcome [14] | outcome [15] | outcome [16]

CC(C)(C)C(=O)NC(=S)NNC(=O)c1ccc(-c2ccccc2)cc1
inactive: outcome [3] | outcome [4] | outcome [5] | outcome [6] | outcome [7] | outcome [8] | outcome [9] | outcome [11] | outcome [13] | outcome [14] | outcome [16] | outcome [20]
active: activation [1] 257% | activation [2] 60% | activation [10] 35.5% | activation [12] 147% | activation [15] 83.6% | activation [17] 308% | potentiation [18] 163% | potentiation [19] 430%

CCn1c(N2CCN(C(=O)Nc3ccc(F)cc3)CC2)nc2ccccc21
active: activation [1] 119% | activation [10] 41% | activation [12] 28.1%
inactive: outcome [2] | outcome [3] | outcome [4] | outcome [5] | outcome [6] | outcome [7] | outcome [8] | outcome [9] | outcome [11] | outcome [13] | outcome [14] | outcome [15] | outcome [16]

COc1cc(OC)cc(C(=O)N[C@H](C(=O)OCC(=O)NC(C)c2ccccc2)C(C)C)c1 (stereo partly drawn)
active: activation [1] 118% | activation [10] 36% | activation [12] 85.2% | activation [15] 45.3%
inactive: outcome [2] | outcome [3] | outcome [4] | outcome [5] | outcome [6] | outcome [7] | outcome [8] | outcome [9] | outcome [11] | outcome [13] | outcome [14] | outcome [16] | outcome [17] | outcome [18] | outcome [19] | outcome [20]

Cc1occc1C(=O)NNC(=S)NC(=O)COc1ccc(Cl)cc1Cl
inactive: outcome [2] | outcome [3] | outcome [4] | outcome [5] | outcome [6] | outcome [7] | outcome [8] | outcome [9] | outcome [10] | outcome [11] | outcome [13] | outcome [14] | outcome [16] | outcome [20]
active: activation [1] 108% | activation [12] 58.4% | activation [15] 18.4% | activation [17] 256% | potentiation [18] 259% | potentiation [19] 442%

CCOC(=O)C1=NN(C(=O)c2ccc(C)cc2)C(O)(c2ccc(Cl)cc2)C1 (stereo not drawn)
active: activation [1] 98% | activation [10] 217% | activation [12] 66.4% | activation [15] 37.9% | activation [17] 630% | potentiation [18] 336% | potentiation [19] 655%
inactive: outcome [2] | outcome [3] | outcome [4] | outcome [5] | outcome [6] | outcome [7] | outcome [8] | outcome [9] | outcome [11] | outcome [13] | outcome [14] | outcome [16] | outcome [20]

Cc1cccc(C(=O)NNC(=S)NC(=O)c2cccs2)c1
inactive: outcome [2] | outcome [3] | outcome [4] | outcome [5] | outcome [6] | outcome [7] | outcome [8] | outcome [9] | outcome [10] | outcome [11] | outcome [13] | outcome [14] | outcome [16] | outcome [20]
active: activation [1] 158% | activation [12] 124% | activation [15] 36.4% | activation [17] 142% | potentiation [18] 91% | potentiation [19] 226%

COc1ccc(C(CNC(=O)C(C)c2ccc3cc(OC)ccc3c2)N(C)C)cc1 (stereo not drawn)
active: activation [1] 243% | activation [2] 98% | activation [10] 63% | activation [12] 8.72%
inactive: outcome [3] | outcome [4] | outcome [5] | outcome [6] | outcome [7] | outcome [8] | outcome [9] | outcome [11] | outcome [13] | outcome [14] | outcome [15] | outcome [16]

Cc1ccc(NS(=O)(=O)c2ccc(C(=O)N3CC(C)CC(C)C3)cc2)cc1 (stereo not drawn)
inactive: outcome [2] | outcome [3] | outcome [4] | outcome [5] | outcome [6] | outcome [7] | outcome [8] | outcome [9] | outcome [11] | outcome [13] | outcome [14] | outcome [16] | outcome [18] | outcome [19] | outcome [20]
active: activation [1] 103% | activation [10] 65.5% | activation [12] 43.8% | activation [15] 25.6% | activation [17] 138%

CCCOc1ccc(C(=O)NNC(=S)NC(=O)c2ccco2)cc1
inactive: outcome [2] | outcome [3] | outcome [4] | outcome [5] | outcome [6] | outcome [7] | outcome [8] | outcome [9] | outcome [11] | outcome [13] | outcome [14] | outcome [16] | outcome [20]
active: activation [1] 223% | activation [10] 38.5% | activation [12] 143% | activation [15] 61.8% | activation [17] 195% | potentiation [18] 212% | potentiation [19] 340%

OCCN1CCN(Cc2cc(Br)cc(Br)c2O)CC1
active: activation [1] 199% | activation [2] 170% | activation [10] 32% | activation [12] 85.4%
inactive: outcome [3] | outcome [4] | outcome [5] | outcome [6] | outcome [7] | outcome [8] | outcome [9] | outcome [11] | outcome [13] | outcome [14] | outcome [15] | outcome [16] | outcome [17] | outcome [18] | outcome [19] | outcome [20]
